# Data: PMC7862700, “An all-to-all approach to the identification of sequence-specific readers for epigenetic DNA modifications on cytosine”
# What was measured:
# Test in all cases: DAPPL (digital affinity profiling via proximity ligation, sequencing); 10 mM Tris-HCl pH 7.5, 50 mM NaCl, 1 mM DTT, 4% glycerol, room temperature, 30 min; GST-TFs on glutathione beads, 16-mer random dsDNA library, 0.1% formaldehyde crosslink after washing; high values mean tight binding
# FLI1 = target: T1, FLI1 (Homo sapiens, UniProt Q01543 1-452); conditions: protein: recombinant; tags: N-terminal GST; dsDNA, one strand shown
# T1 sequence: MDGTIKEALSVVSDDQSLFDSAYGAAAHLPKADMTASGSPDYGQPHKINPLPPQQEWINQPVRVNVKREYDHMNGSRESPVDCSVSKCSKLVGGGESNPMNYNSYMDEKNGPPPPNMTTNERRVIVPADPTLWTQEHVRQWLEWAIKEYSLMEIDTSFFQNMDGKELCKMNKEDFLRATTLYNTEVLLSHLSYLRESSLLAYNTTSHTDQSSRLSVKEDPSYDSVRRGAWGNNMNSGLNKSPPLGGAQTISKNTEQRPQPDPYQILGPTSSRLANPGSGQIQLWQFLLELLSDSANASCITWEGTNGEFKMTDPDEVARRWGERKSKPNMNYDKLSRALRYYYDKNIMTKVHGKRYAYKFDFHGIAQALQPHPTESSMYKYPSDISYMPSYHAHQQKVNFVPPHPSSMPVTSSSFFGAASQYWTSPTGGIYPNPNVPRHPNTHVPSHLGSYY
# Method in brief: (§1)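 Beads coated with glutathione captured GST-fused human transcription factors that had been expressed in yeast, and the factors were then given DNA barcodes and pooled with a tag-only sample. The pools were incubated with 200 nmole of a random double-stranded 16-mer DNA library in Tris/NaCl/DTT/glycerol buffer for 30 min at room temperature, washed, crosslinked with 0.1% formaldehyde and proximity-ligated with BsaI/T4 ligase at 37 °C for 1 h. PCR amplification and Illumina NextSeq500 sequencing came last. Binding signal is each hexamer's read frequency for a factor divided by its frequency for the tag-only sample.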
# ELK1 = target: T2, ELK1 (Homo sapiens, UniProt P19419 1-428); conditions: protein: recombinant; tags: N-terminal GST; dsDNA, one strand shown
# T2 sequence: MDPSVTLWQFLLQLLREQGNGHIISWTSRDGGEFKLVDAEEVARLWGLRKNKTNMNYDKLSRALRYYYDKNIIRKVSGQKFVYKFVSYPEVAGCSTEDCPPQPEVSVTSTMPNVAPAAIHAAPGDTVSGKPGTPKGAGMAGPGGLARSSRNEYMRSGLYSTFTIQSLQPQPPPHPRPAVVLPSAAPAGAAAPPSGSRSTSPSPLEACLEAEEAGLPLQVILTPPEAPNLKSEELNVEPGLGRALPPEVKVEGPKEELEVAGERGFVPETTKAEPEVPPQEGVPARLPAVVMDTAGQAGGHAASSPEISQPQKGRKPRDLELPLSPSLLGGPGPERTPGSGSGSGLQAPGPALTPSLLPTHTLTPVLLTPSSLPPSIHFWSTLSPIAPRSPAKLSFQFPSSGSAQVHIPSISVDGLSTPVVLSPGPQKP
# Method in brief: as §1
# GABPA = target: T3, GABPA (Homo sapiens, UniProt Q06546 1-454); conditions: protein: recombinant; tags: N-terminal GST; dsDNA, one strand shown
# T3 sequence: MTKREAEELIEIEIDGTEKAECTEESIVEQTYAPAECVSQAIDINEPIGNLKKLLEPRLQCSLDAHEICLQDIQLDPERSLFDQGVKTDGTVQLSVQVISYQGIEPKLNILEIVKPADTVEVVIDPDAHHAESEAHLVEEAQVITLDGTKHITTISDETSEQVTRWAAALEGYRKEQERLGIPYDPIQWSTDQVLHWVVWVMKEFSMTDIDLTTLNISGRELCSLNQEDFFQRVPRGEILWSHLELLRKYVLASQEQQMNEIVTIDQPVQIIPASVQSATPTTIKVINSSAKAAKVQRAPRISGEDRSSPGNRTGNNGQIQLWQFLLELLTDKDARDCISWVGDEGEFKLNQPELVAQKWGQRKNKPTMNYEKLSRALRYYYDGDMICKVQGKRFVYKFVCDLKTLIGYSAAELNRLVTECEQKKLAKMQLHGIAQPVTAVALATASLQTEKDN
# Method in brief: as §1
# ERG = target: T4, ERG (Homo sapiens, UniProt P11308 1-479); conditions: protein: recombinant; tags: N-terminal GST; dsDNA, one strand shown
# T4 sequence: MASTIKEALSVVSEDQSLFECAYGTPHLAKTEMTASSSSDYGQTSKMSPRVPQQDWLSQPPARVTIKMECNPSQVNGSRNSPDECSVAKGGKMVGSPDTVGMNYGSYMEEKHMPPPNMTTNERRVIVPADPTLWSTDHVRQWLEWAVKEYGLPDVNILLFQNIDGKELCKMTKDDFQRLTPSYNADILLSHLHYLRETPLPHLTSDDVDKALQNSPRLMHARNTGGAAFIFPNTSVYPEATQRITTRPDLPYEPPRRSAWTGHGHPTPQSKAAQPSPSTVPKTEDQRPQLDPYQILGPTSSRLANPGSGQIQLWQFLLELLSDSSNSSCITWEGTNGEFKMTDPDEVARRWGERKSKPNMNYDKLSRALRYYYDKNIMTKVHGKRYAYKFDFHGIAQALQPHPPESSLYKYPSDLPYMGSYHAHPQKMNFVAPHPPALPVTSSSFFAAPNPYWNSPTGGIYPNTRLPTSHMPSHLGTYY
# Method in brief: as §1
# ELF1 = ELF1 (Homo sapiens, UniProt P32519 1-619); conditions: protein: recombinant; tags: N-terminal GST; dsDNA, one strand shown
# Method in brief: as §1
# EHF = target: T5, EHF (Homo sapiens, UniProt Q9NZC4 1-300); conditions: protein: recombinant; tags: N-terminal GST; dsDNA, one strand shown
# T5 sequence: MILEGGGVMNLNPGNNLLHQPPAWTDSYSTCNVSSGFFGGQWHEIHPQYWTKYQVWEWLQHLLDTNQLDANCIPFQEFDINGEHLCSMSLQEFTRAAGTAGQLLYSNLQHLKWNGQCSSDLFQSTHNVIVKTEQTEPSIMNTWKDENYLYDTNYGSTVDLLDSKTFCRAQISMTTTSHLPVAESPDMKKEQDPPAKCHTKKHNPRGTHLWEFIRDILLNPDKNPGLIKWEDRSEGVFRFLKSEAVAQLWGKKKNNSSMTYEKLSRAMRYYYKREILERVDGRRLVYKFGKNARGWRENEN
# Method in brief: as §1
# SPI1 = SPI1 (Homo sapiens, UniProt P17947 1-270); conditions: protein: recombinant; tags: N-terminal GST; dsDNA, one strand shown
# Method in brief: as §1
# SPIB = SPIB (Homo sapiens, UniProt Q01892 1-262); conditions: protein: recombinant; tags: N-terminal GST; dsDNA, one strand shown
# Method in brief: as §1
# ELK3 = target: T6, ELK3 (Homo sapiens, UniProt P41970 1-407); conditions: protein: recombinant; tags: N-terminal GST; dsDNA, one strand shown
# T6 sequence: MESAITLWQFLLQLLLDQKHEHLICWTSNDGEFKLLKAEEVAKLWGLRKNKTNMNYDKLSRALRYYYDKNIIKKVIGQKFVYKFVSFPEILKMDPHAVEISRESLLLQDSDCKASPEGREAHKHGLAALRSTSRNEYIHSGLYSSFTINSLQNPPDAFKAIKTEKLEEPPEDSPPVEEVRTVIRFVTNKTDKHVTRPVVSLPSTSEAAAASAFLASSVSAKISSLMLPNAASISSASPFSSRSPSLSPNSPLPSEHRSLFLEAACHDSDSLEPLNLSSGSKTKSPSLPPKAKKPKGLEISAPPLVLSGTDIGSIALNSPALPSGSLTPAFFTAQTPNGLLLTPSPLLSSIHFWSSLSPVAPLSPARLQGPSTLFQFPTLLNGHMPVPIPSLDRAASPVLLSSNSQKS
# Method in brief: as §1
# FEV = target: T7, FEV (Homo sapiens, UniProt Q99581 1-238); conditions: protein: recombinant; tags: N-terminal GST; dsDNA, one strand shown
# T7 sequence: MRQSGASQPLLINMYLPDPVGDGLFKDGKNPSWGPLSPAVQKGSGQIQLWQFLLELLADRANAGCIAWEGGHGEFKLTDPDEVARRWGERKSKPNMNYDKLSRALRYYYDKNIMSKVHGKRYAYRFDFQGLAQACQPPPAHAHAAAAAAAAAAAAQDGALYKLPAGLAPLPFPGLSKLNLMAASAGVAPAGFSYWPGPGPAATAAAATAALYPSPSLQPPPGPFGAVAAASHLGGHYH
# Method in brief: as §1
# ETV5 = ETV5 (Homo sapiens, UniProt P41161 1-510); conditions: protein: recombinant; tags: N-terminal GST; dsDNA, one strand shown
# Method in brief: as §1
# HSF1 = HSF1 (Homo sapiens, UniProt Q00613 1-529); conditions: protein: recombinant; tags: N-terminal GST; chain copies: 3; dsDNA, one strand shown
# Method in brief: as §1
# SPIC = target: T8, SPIC (Homo sapiens, UniProt Q8N5J4 1-248); conditions: protein: recombinant; tags: N-terminal GST; dsDNA, one strand shown
# T8 sequence: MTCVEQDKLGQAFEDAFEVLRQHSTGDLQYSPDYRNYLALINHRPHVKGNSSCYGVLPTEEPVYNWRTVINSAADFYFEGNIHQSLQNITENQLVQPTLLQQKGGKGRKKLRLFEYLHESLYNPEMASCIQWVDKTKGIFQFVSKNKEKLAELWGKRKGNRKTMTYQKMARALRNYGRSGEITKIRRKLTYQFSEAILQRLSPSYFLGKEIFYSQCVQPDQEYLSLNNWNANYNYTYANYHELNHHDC
# Method in brief: as §1
# ELF4 = ELF4 (Homo sapiens, UniProt Q99607 1-663); conditions: protein: recombinant; tags: N-terminal GST; dsDNA, one strand shown
# Method in brief: as §1
# ELK4 = target: T9, ELK4 (Homo sapiens, UniProt P28324-2 1-405); conditions: protein: recombinant; tags: N-terminal GST; dsDNA, one strand shown
# T9 sequence: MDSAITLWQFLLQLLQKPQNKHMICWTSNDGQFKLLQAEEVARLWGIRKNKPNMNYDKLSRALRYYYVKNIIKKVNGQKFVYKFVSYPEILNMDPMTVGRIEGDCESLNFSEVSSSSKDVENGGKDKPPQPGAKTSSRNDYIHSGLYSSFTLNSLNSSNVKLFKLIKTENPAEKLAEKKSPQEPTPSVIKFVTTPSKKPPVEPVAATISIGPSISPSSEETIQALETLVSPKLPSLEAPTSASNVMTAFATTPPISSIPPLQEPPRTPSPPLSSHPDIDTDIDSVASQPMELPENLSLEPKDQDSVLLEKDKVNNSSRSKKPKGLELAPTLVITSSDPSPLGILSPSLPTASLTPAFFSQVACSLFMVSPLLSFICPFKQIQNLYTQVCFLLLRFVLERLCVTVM
# Method in brief: as §1
# ETV2 = target: T10, ETV2 (Homo sapiens, UniProt O00321 1-342); conditions: protein: recombinant; tags: N-terminal GST; dsDNA, one strand shown
# T10 sequence: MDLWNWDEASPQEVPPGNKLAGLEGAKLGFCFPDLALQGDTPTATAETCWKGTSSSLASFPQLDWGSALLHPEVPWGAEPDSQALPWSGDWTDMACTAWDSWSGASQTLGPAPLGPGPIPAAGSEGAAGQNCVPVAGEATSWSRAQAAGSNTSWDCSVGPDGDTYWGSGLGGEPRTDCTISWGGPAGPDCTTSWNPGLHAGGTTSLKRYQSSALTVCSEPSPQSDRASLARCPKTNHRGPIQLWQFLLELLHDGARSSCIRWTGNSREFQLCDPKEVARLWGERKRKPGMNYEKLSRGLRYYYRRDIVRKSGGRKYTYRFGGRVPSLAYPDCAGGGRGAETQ
# Method in brief: as §1
# ELF3 = target: T11, ELF3 (Homo sapiens, UniProt P78545 1-371); conditions: protein: recombinant; tags: N-terminal GST; dsDNA, one strand shown
# T11 sequence: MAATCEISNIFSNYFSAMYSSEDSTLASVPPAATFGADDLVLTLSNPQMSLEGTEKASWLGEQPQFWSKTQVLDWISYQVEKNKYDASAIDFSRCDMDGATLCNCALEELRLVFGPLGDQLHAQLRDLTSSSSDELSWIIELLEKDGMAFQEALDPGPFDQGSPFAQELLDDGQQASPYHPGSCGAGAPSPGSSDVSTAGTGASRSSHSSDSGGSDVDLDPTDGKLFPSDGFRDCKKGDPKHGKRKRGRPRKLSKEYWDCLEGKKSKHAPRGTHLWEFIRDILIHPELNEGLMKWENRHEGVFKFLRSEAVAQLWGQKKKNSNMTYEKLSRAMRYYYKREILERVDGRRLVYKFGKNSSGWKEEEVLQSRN
# Method in brief: as §1
# CRX = CRX (Homo sapiens, UniProt O43186 1-299); conditions: protein: recombinant; tags: N-terminal GST; dsDNA, one strand shown
# Method in brief: as §1
# ETV1 = ETV1 (Homo sapiens, UniProt P50549 1-477); conditions: protein: recombinant; tags: N-terminal GST; dsDNA, one strand shown
# Method in brief: as §1
# HSF1, sequence (Q00613 whole entry): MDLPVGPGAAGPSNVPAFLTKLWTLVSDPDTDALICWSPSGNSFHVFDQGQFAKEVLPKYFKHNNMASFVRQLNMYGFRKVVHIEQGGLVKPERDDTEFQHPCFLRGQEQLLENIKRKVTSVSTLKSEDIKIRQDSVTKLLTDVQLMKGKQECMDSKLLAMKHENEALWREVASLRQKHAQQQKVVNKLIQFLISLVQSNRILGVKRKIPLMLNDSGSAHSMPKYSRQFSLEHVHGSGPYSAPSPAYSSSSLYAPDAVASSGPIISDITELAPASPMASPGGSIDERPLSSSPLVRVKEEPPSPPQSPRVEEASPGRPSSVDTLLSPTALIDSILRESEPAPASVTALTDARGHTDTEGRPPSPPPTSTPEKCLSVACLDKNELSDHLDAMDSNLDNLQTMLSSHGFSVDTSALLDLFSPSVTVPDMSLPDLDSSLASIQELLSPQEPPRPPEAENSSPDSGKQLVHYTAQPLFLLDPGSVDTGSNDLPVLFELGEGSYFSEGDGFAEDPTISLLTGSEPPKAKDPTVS
# ETV5, sequence (P41161 whole entry): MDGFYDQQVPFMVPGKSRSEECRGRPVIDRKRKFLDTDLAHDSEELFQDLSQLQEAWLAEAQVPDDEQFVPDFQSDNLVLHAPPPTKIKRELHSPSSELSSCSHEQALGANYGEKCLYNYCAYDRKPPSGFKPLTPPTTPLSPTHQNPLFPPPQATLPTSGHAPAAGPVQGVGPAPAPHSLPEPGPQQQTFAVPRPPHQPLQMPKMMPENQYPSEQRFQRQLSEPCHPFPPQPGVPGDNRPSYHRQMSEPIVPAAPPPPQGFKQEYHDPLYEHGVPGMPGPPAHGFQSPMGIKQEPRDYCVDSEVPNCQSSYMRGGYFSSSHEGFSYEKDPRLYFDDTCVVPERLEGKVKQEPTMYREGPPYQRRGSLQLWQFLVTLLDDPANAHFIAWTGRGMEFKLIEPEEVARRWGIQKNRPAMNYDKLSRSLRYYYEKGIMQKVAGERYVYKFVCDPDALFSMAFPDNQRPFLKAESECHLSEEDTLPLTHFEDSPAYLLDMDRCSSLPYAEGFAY
# ETV1, sequence (P50549 whole entry): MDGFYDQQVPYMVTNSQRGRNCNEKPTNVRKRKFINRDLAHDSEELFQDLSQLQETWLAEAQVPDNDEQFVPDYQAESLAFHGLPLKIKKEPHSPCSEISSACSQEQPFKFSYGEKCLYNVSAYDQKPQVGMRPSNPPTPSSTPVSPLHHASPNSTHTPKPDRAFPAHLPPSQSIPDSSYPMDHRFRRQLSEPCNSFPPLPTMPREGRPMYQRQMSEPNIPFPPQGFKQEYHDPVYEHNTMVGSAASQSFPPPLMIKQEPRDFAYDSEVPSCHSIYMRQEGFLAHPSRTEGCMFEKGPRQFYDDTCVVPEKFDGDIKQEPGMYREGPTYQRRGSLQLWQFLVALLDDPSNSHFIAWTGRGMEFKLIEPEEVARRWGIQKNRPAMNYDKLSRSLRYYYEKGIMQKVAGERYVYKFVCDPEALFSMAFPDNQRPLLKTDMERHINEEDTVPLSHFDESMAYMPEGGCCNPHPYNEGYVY
# SPIB, sequence (Q01892 whole entry): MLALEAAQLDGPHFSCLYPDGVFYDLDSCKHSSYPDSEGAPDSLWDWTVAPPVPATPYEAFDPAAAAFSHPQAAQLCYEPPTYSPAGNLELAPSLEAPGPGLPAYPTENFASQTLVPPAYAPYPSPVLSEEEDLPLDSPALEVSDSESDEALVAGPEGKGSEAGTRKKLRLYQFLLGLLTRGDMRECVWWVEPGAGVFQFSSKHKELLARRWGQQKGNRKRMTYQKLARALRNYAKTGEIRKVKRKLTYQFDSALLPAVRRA
# ELF1, sequence (P32519 whole entry): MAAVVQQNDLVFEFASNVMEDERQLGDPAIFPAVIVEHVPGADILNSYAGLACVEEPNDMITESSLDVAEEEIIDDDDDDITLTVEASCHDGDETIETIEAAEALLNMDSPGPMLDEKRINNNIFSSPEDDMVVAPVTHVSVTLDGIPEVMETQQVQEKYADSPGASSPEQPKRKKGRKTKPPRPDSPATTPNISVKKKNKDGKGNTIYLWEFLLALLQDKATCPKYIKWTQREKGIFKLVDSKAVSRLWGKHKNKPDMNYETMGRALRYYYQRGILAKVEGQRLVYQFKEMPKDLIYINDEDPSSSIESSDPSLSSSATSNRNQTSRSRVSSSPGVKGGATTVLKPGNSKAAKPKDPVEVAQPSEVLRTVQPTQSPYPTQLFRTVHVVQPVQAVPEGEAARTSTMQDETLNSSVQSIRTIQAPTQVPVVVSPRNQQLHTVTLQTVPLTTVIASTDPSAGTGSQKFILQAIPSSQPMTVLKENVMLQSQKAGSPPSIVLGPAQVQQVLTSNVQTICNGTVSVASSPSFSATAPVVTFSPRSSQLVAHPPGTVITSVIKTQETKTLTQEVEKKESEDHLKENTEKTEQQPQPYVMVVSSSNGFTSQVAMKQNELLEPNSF
# ELF4, sequence (Q99607 whole entry): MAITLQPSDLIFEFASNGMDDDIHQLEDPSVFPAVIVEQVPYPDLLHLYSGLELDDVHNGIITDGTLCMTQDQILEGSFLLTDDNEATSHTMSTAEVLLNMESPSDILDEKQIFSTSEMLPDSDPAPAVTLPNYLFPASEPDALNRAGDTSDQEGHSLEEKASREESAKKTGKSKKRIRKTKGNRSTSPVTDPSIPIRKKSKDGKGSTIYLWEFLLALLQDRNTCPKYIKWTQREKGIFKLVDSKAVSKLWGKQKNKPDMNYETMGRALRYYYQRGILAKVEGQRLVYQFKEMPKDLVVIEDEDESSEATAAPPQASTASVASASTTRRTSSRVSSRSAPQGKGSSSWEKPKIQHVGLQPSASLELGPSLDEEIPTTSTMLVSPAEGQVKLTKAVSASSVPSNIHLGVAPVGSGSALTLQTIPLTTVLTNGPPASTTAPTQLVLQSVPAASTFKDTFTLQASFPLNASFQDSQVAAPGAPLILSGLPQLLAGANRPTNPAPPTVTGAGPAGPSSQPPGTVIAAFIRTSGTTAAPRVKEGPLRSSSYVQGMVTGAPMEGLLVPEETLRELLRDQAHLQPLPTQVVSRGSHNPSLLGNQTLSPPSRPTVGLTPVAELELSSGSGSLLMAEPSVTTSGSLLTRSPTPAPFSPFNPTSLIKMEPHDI
# CRX, sequence (O43186 whole entry): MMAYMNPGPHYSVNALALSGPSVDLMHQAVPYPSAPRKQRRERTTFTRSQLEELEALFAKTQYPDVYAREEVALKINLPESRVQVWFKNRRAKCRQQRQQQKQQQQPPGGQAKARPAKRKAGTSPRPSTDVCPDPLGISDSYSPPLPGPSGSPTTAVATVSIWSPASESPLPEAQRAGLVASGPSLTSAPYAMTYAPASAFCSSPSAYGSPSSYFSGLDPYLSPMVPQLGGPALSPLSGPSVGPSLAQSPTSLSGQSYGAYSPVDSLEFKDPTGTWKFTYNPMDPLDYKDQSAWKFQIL
sequence,measurement,setting,value
CTTTCC,binding signal,FLI1,"2.05 fold enrichment (6-mer frequency, TF over GST control)"
same,binding signal,ELK1,"1.9 fold enrichment (6-mer frequency, TF over GST control)"
same,binding signal,GABPA,"1.83 fold enrichment (6-mer frequency, TF over GST control)"
same,binding signal,ERG,"2.04 fold enrichment (6-mer frequency, TF over GST control)"
same,binding signal,ELF1,"1.89 fold enrichment (6-mer frequency, TF over GST control)"
same,binding signal,EHF,"2.05 fold enrichment (6-mer frequency, TF over GST control)"
same,binding signal,SPI1,"1.84 fold enrichment (6-mer frequency, TF over GST control)"
same,binding signal,SPIB,"2.18 fold enrichment (6-mer frequency, TF over GST control)"
same,binding signal,ELK3,"2.1 fold enrichment (6-mer frequency, TF over GST control)"
same,binding signal,FEV,"2.15 fold enrichment (6-mer frequency, TF over GST control)"
same,binding signal,ETV5,"2.04 fold enrichment (6-mer frequency, TF over GST control)"
same,binding signal,HSF1,"2.13 fold enrichment (6-mer frequency, TF over GST control)"
same,binding signal,SPIC,"1.82 fold enrichment (6-mer frequency, TF over GST control)"
same,binding signal,ELF4,"1.9 fold enrichment (6-mer frequency, TF over GST control)"
same,binding signal,ELK4,"1.94 fold enrichment (6-mer frequency, TF over GST control)"
same,binding signal,ETV2,"2.11 fold enrichment (6-mer frequency, TF over GST control)"
same,binding signal,ELF3,"1.63 fold enrichment (6-mer frequency, TF over GST control)"
same,binding signal,CRX,"1.54 fold enrichment (6-mer frequency, TF over GST control)"
same,binding signal,ETV1,"1.91 fold enrichment (6-mer frequency, TF over GST control)"
